# Assay results taken from PubChem BioAssay.
# Activity calls are given as the source filed them. Unless noted, no rule for the calls is given here.
# What was measured:
# [1] = compounds binding Alexa647 anti-His antibody – biochemical, small-molecule microarray, 635 nm fluorescence, artefact control for SMM control protein annotation, primary screen (AID 1128); conditions: higher = more signal;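 also: score merges feature fluorescence with signal-to-noise for each printed compound spot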
# [2] = tested on: Human papillomavirus type 1a E7 protein (residues 1-88); assay: HPV1a E7 small-molecule binders, primary screen, biochemical, small-molecule microarray, residues 1-88, 635 nm (AID 1129); conditions: small-molecule microarray binding, fluorescence 635 nm; higher = more signal
# [3] = molecular target: Focal adhesion kinase 1 (Homo sapiens) (UniProt Q05397); assay: PTK2 protein binding on printed compound slides – biochemical, small-molecule microarray, 635/667 nm fluorescence, BSA, DTT, primary screen (AID 1130); conditions: 635 nm fluorescence, higher = more signal;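 also: composite of spot emission at 667 nm and signal to noise over triplicate slides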
# Sequence of Focal adhesion kinase 1 (Homo sapiens) (Q05397 whole entry, looked up): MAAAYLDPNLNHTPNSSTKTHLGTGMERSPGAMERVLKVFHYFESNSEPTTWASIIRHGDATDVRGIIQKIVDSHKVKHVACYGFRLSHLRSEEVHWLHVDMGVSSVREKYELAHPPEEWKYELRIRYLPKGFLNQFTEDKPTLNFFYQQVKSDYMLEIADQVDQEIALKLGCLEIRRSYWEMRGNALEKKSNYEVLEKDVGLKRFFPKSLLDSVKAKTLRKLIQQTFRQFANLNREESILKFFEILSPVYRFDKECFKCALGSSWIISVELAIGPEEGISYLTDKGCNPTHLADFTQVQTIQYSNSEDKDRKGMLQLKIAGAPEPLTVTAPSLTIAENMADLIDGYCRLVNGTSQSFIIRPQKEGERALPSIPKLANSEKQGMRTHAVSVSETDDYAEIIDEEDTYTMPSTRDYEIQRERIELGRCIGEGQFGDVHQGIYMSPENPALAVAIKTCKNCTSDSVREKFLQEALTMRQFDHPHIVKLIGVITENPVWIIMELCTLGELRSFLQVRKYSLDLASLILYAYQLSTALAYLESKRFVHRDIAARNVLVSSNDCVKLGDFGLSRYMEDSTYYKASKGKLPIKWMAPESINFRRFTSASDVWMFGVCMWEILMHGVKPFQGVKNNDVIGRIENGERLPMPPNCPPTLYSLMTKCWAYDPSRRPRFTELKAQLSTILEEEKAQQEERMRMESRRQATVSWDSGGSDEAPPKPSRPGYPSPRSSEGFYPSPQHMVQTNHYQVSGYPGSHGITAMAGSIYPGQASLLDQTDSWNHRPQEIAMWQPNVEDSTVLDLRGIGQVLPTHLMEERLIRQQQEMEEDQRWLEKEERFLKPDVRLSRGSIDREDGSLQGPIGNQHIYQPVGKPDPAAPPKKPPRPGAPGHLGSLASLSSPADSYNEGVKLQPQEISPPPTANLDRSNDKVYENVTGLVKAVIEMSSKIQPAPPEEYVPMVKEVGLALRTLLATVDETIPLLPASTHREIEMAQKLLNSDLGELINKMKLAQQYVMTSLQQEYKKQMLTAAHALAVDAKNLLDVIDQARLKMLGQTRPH
# [4] = tested on: Fibrinogen (Alexa647-labelled); assay: Alexa647-fibrinogen binding to printed small molecules – biochemical, small-molecule microarray, 635/667 nm fluorescence, artefact control for SMM control-protein annotation, profiling panel (AID 1131); conditions: fibrinogen-A647 binding fluorescence, higher = more signal;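 also: z-score merges 667 nm fluorescence with per-spot signal-to-noise over triplicate slides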
# [5] = molecular target: Follistatin (Homo sapiens) (UniProt P19883); assay: FST protein binding to printed compounds – biochemical, small-molecule microarray, 635/667 nm fluorescence, primary screen (AID 1132); conditions: 635 nm fluorescence, higher = more signal
# Sequence of Follistatin (Homo sapiens) (P19883 whole entry, looked up): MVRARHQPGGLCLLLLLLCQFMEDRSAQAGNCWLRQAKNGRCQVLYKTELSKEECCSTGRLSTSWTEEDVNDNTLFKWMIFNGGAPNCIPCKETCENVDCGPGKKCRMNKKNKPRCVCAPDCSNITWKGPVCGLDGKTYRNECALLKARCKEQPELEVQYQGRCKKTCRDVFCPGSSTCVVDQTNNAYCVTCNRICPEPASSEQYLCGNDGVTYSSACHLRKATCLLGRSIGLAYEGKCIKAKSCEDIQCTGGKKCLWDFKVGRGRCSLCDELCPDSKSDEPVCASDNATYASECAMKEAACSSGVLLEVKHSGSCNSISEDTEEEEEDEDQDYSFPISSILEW
# [6] = molecular target: Fibroblast growth factor 2 (Homo sapiens) (UniProt P09038); assay: basic fibroblast growth factor binding to printed compounds – biochemical, small-molecule microarray, 635/667 nm fluorescence, primary screen (AID 1133); conditions: FGF2, fluorescence 635/667, higher = more signal
# Sequence of Fibroblast growth factor 2 (Homo sapiens) (P09038 whole entry, looked up): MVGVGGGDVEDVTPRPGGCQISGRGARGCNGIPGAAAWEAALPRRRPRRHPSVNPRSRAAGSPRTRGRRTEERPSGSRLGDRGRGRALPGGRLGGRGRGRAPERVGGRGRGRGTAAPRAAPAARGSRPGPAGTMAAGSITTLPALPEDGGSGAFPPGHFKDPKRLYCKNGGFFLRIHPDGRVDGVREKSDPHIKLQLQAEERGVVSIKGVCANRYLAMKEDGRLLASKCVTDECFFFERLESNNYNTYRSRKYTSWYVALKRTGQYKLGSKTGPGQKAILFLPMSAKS
# [7] = JC-1 mitochondrial potential readout, lung cancer cells – cell-based, A549, JC-1 fluorescence, basal, 24 h, 100 nL, profiling panel (AID 1138); conditions: higher = more signal;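 also: A549 lung adenocarcinoma cells under basal conditions with no added stimulus; test concentration not given here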
# Lefty1 = Lefty1 protein binding to printed compounds – biochemical, small-molecule microarray, 635/667 nm fluorescence, primary screen (AID 1139); conditions: fluorescence 635/667, higher = more signal
# [8] = tested on: wheat germ agglutinin (Triticum aestivum), Alexa647-labelled; assay: Alexa647-WGA lectin binding to printed small molecules – biochemical, small-molecule microarray, 635/667 nm fluorescence, artefact control for SMM control-protein annotation, profiling panel (AID 1140); conditions: WGA-A647 binding, 635 nm fluorescence, higher = more signal;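 also: score merges 667 nm feature emission with signal to noise over triplicate slides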
# [9] = molecular target: Luciferin 4-monooxygenase (Photinus pyralis) (UniProt P08659); assay: inhibition of purified Photinus pyralis luciferase – biochemical, luminescence, purified enzyme, 2006 set, primary screen (AID 1141); conditions: purified firefly luciferase, SteadyGlo luminescence, 30 min; higher = more signal, called active from +8 up or from −8 down;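 also: cell-free assay with purified firefly luciferase at 100 ng per well in PBS; test concentration not given here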
# Sequence of Luciferin 4-monooxygenase (Photinus pyralis) (P08659 whole entry, looked up): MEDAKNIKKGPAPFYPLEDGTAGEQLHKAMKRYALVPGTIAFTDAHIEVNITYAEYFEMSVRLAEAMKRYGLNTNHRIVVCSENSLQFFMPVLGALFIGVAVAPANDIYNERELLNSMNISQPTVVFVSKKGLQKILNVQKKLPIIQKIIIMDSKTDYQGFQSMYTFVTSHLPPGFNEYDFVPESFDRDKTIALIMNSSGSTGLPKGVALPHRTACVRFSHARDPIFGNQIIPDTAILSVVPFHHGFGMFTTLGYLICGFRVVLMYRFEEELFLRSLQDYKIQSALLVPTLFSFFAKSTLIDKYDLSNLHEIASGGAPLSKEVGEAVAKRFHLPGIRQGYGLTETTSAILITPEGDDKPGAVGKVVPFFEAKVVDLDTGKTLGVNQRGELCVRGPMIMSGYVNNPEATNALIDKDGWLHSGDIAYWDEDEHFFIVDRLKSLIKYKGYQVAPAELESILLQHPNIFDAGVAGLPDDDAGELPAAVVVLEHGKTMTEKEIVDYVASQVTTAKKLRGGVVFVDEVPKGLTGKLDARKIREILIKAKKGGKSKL
# [10] = tested on: Wnt5a (protein binding on small-molecule microarray); assay: small molecules binding Wnt5a protein – biophysical, small-molecule microarray, 635/667 nm fluorescence, primary screen (AID 1142); conditions: 635 nm fluorescence, higher = more signal;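 also: fluorescence read at 667 nm with signal to noise per printed feature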
# [11] = ATP-based viability of Huh7 replicon cells – cell-based, CellTiter-Glo luminescence, basal, 48 h, cytotoxicity control for HCV replication inhibitor project, primary screen (AID 1143); conditions: higher = more signal, called active from +8 up or from −8 down;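 also: Huh7 hepatoma cells carrying a hepatitis C replication reporter with no stimulus; test concentration not given here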
# [12] = Pseudomonas biofilm growth suppression – PAO1 strain, BacTiter-Glo luminescence, LB-PBS, primary screen (AID 1144); conditions: P. aeruginosa PAO1 biofilm, 12 h, higher = more signal
# [13] = basal CRE-LacZ reporter activity in PC12 – cell-based, unstimulated, primary screen (AID 1145); conditions: no forskolin, luminescence, 4.5 h, higher = more signal, called active from +8 up or from −8 down
# [14] = forskolin-driven CRE-LacZ activity in PC12 – cell-based, CRE-LacZ reporter, forskolin-stimulated, primary screen (AID 1146); conditions: luminescence, 4.5 h, higher = more signal, called active from +8 up or from −8 down;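 also: PC12 cells with 6xCRE LacZ reporter stimulated by forskolin 10 µM; beta-galactosidase reporter signal reflecting CREB driven transcription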
# [15] = molecular target: Streptavidin (Streptomyces avidinii) (UniProt P22629); assay: compounds binding control protein streptavidin – biophysical, small-molecule microarray, 635/667 nm fluorescence, artefact control for SMM compound annotation, primary screen (AID 1147); conditions: higher = more signal;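 also: signal reflects streptavidin binding to arrayed compounds as a control protein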
# Sequence of Streptavidin (Streptomyces avidinii) (P22629 whole entry, looked up): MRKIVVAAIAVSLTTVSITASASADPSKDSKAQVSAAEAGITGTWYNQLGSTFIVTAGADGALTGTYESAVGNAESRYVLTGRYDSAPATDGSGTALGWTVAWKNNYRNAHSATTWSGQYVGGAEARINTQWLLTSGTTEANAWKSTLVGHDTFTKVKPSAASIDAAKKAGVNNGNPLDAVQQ
# [16] = probe aInhba binding on compound microarray – biochemical, small-molecule microarray, 635/667 nm fluorescence, primary screen (AID 1148); conditions: higher = more signal;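 also: score merges 667nm spot fluorescence with signal-to-noise for antibody binding to printed compounds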
# Torsin-1A (Homo sapiens) [17] = molecular target: Torsin-1A (Homo sapiens) (UniProt O14656); assay: TOR1A wild-type binding on microarray – cell lysate, small-molecule microarray, lysate, 635/667 nm, primary screen (AID 1149); conditions: COS7 hTOR1A-WT lysate, 635 nm fluorescence, higher = more signal
# Sequence of Torsin-1A (Homo sapiens) (O14656 whole entry, looked up): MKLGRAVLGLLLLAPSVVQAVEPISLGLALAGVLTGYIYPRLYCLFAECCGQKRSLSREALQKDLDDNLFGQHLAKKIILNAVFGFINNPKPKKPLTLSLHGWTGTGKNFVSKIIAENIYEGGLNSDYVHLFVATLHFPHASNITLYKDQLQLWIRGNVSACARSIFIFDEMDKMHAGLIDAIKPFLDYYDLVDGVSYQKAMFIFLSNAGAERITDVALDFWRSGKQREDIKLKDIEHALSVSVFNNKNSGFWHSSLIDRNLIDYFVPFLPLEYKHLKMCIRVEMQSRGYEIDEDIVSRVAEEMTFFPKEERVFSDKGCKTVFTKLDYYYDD
# Torsin-1A (Homo sapiens) [18] = molecular target: Torsin-1A (Homo sapiens) (UniProt O14656); assay: torsin A mutant lysate binding on microarrays – cell lysate, small-molecule microarray, COS7 lysate, 635/667 nm fluorescence, primary screen (AID 1150); conditions: COS7 hTOR1A mutant lysate, 635 nm fluorescence, higher = more signal;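 also: score pools 667 nm emission and signal to noise measuring lysate protein binding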
# [19] = tested on: Sonic hedgehog protein (Shh); assay: Sonic hedgehog microarray binding compounds – biochemical, small-molecule microarray, 635/667 nm fluorescence, primary screen (AID 1151); conditions: 635 nm fluorescence, higher = more signal;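 also: Shh protein binding to compounds spotted on small-molecule microarray slides; score combines spot fluorescence intensity with signal-to-noise across triplicate slides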
Compound,composite z-score [1],composite z-score [2],composite z-score [3],composite z-score [4],composite z-score [5],composite z-score [6],z-score [7],composite z-score (Lefty1),composite z-score [8],z-score [9],composite z-score [10],z-score [11],z-score [12],z-score [13],z-score [14],composite z-score [15],composite z-score [16],composite z-score (Torsin-1A (Homo sapiens) [17]),composite z-score (Torsin-1A (Homo sapiens) [18]),composite z-score [19]
CCCC[C@@H]1C[C@H]1[C@@H](NC(=O)c1ccccc1)c1ccc(Cl)cc1,-0.0782,-1.52,0.528,-2.07,-2.37,-1.9,1.66,-2.22,-1.6,0.923 (inactive),-0.546,-2.6 (inactive),0.173 (inactive),0.197 (inactive),0.699 (inactive),-1.33,-0.322,4.37,-0.539,-1.34
COCCOC(=O)N1C(=O)[C@@]2(c3cc(C#CC4(O)CCCCCC4)ccc31)[C@H](c1ccccc1OCCO)N1[C@H](c3ccccc3)[C@H](c3ccccc3)OC(=O)[C@H]1[C@@H]2C(N)=O,1.47,1.18,0.639,0.872,1.41,1.51,-1.68,1.56,1.02,-0.927 (inactive),0.448,-6.31 (inactive),0.754 (inactive),0.245 (inactive),0.0169 (inactive),0.421,-0.0494,0.749,0.761,1.97
O=C1O[C@H](c2ccccc2)[C@H](c2ccccc2)N2[C@H]1[C@@H](C(=O)O)[C@]1(C(=O)Nc3ccccc31)[C@H]2c1ccc(O)cc1,-0.585,-0.0964,0.133,-1.31,0.0111,0.152,0.226,-0.634,-0.55,0.002 (inactive),0.251,0.0915 (inactive),-0.0265 (inactive),-0.0566 (inactive),-0.763 (inactive),-0.516,-0.0418,0.109,1.45,-0.429
O=C1NC(=O)C2C1C=CC(C(O)c1c(F)cccc1Cl)N2Nc1ccccn1 (stereo not given),0.582,0.257,0.202,0.776,0.477,0.731,0.52,-0.236,0.228,-0.194 (inactive),0.233,0.63 (inactive),0.475 (inactive),0.0535 (inactive),0.204 (inactive),-0.201,-0.0195,0.355,0.222,-0.0146
COc1cc(CO)cc(I)c1O[C@H]1C=C(C(=O)NCCO)C[C@@H](N(Cc2ccc(F)cc2)C(=O)C2CCCO2)[C@@H]1O (stereo not given in full),0.608,0.317,0.079,0.247,0.34,0.47,1.46,-0.0522,0.517,-0.951 (inactive),-0.212,-0.457 (inactive),-0.583 (inactive),0.949 (inactive),-1.24 (inactive),-0.274,-0.227,-0.0326,-0.0306,0.399
